PubChem BioAssay AID504832 (National Center for Advancing Translational Sciences (NCATS), 2011)
The whole screen tested about 310,000 compounds, of which about 18,000 (5.8%) were called active. Another 22% or so got no clear call; they are omitted. Calls follow the shape of the dose curve; as a rule, active = well fitted inhibition curve with a large enough effect; inconclusive = small, poorly fitted or top-dose-only effect, or another doubt; inactive = no such curve, though single readings can be large or run the other way. Shown is part of a subset that was picked to be rich in actives.

Assay: Primary qHTS for delayed death inhibitors of the malarial parasite plastid, 48 hour incubation
Details: P. falciparum luciferase growth in erythrocytes; series mostly up to 28.7 µM; activity change, negative = inhibition: at the top concentration
Text: The goal of this screen is to discover new antimalarial compounds that act by inhibiting the development of the apicoplast in the malarial parasite Plasmodium falciparum. The biochemical processes that make this organelle essential for erythrocytic stage parasites are not well understood. However, antibiotics such as azithromycin and tetracycline, which target the apicoplast translational machinery, have a potent antimalarial effect.
We have developed a cell-based assay that measures parasite growth based on the expression of an integrated copy of a firefly luciferase reporter. To detect small molecules that cause this "delayed death" phenotype, erythrocytes infected with the luciferase-expressing parasites were incubated with compounds for either one or two generations, corresponding to 48 and 96 hours, respectively. Compounds that inhibit parasite growth in the second generation, but not the first, should be enriched in antimalarials that target the apicoplast. Growth inhibition is detected by a decrease in luciferase activity.
Assay Provider: David Fidock and Eric Ekland, Columbia University
Keywords: NIH Roadmap, MLPCN, MLI, MLSMR, qHTS, NCGC, qHTS, malaria, luciferase, viability
Four microliters of culture medium (RPMI 1640 with 0.5% w/v Albumax (GIBCO), 24 mM sodium bicarbonate and 10 ug/mL gentamycin) were dispensed by a Multi-drop Combi into white solid 1536-well plates (Grenier) and 23 nL compound was added by a pin tool. Four microliters of infected erythrocytes (2% hematocrit, 0.1% parasitemia final concentration) in culture medium were dispensed and the plates incubated for 48 hours at 37 C in 5% CO2. Two microliters of luciferase detection reagent was added and luminescence was detected by a ViewLux (PerkinElmer) reader.
% is scaled to controls: 0 for no effect and ±100 for the full control effect; potency is read from the fitted curve at half-maximal effect.

Row | Compound | activity change, negative = inhibition | Potency
1 | COc1cc(C(=O)N(C)Cc2cccc(OC)c2OC)ccc1OCC(=O)Nc1cccc(C(F)(F)F)c1 | – | 11.7 µM (active)
2 | Cc1ccc(C(=O)NCCc2nnc(SCC(=O)Nc3cccc(C(=O)O)c3)n2C)cc1 | 10% (inactive) | –
3 | O=C1c2cccc(OCC(=O)N3N=C(c4cccs4)CC3c3ccc(F)cc3)c2CCN1Cc1ccccc1 (stereo unspecified) | – | 7.38 µM (active)
4 | Cc1c(C=O)n(C)n(-c2ccccc2)c1=O | 8.37% (inactive) | –
5 | Cc1ccccc1CSCCNC(=O)c1ccc(N(C)S(=O)(=O)c2ccccc2)cc1 | -4.77% (inactive) | –
6 | Cc1c(C(=O)N2CCCC2)c(S(=O)(=O)NCC(C)c2ccccc2)c(C)n1C (stereo unspecified) | 2.4% (inactive) | –
7 | CCOC(=O)N1CCN(S(=O)(=O)c2cc(Br)cc3c2N(C(=O)C2CC2)CC3)CC1 | -16.7% (inactive) | –
8 | COc1ccc(CNC(=O)C2CCN(S(C)(=O)=O)CC2)cc1 | 0% (inactive) | –
9 | Cc1cccc(OP(=O)(Oc2cccc(C)c2)OC(c2ccccc2)C(F)(F)F)c1 (stereo unspecified) | – | 10.4 µM (active)
10 | O=C(NCCc1ccc(Cl)cc1)C1CCCN1C(=O)NCc1ccccc1 (stereo unspecified) | 8.13% (inactive) | –
11 | COc1cccc(NC(=O)C2c3cc(OC)c(OC)cc3C(=O)N(C)C2c2cccnc2)c1 (stereo unspecified) | – | 8.28 µM (active)
12 | COC(=O)C1=C(C)N(C)C(=S)NC1c1ccccc1 (stereo unspecified) | 29.7% (inactive) | –
13 | COc1ccc(C2CC(c3cccs3)=NN2C(=O)CCC(=O)O)cc1OC (stereo unspecified) | -0.475% (inactive) | –
14 | O=C(Nc1ccc(N2CCCCC2)cc1)c1cc(S(=O)(=O)N2CCOCC2)ccc1F | 17.7% (inactive) | –
15 | CCC1(C)NC(=O)N(CC(=O)N2CCN(c3cccc(Cl)c3)CC2)C1=O (stereo unspecified) | -20% (inactive) | –
16 | COc1ccc(Cl)cc1C(=O)OCC(=O)NCc1cccs1 | -24.5% (inactive) | –
17 | COc1ccc(CNC(=O)C2CCN(C(=O)c3ccccc3)CC2)cc1 | -3.24% (inactive) | –
18 | O=C(CN1CCN(C(=O)c2ccco2)CC1)Nc1ccc(Cl)c(C(F)(F)F)c1 | -1.32% (inactive) | –
19 | O=C(NCC(=O)N1CCCCCCC1)c1ccccc1Cl | 51.7% (inactive) | –
20 | COc1ccc(NC(=O)C2=C(C)NC(=O)NC2c2ccccc2[N+](=O)[O-])cc1 (stereo unspecified) | -0.334% (inactive) | –
21 | CC(C)c1ccc(OCC(O)Cn2cnc3ccccc32)cc1 (stereo unspecified) | – | 11.7 µM (active)
22 | Oc1ccc2ccccc2c1C=Nc1ccccc1 | 24.6% (inactive) | –

Row | Compound | activity change, negative = inhibition | Potency
23 | O=C(NC(=O)c1ccccc1)Nc1ccccc1O | -2.78% [at 0.00184 µM] (inactive) | –
24 | Cc1cc(NC(C)C)n2c(nc3ccccc32)c1C#N | -23.9% (inactive) | –
25 | CN(C(=O)COC(=O)Cn1cnc2c1c(=O)n(C)c(=O)n2C)C1(C#N)CCCCC1 | 22.8% (inactive) | –
26 | Cc1cc2nc(-c3ccc(NC(=O)c4cccnc4)cc3)oc2cc1C | -24% (inactive) | –
27 | COc1ccc(C(=O)Nc2cccnc2)cc1C(=O)Nc1cccnc1 | -3.21% (inactive) | –
28 | COc1ccc(-c2nnc(SC(C)C#N)o2)cc1 (stereo unspecified) | 27.5% (inactive) | –
29 | O=C(CSc1n[nH]c(-c2cccs2)n1)N1CCCCC1 | 25.1% (inactive) | –
30 | Nc1ccc(Nc2cc(O)c3ncccc3c2)cc1 | – | 10.4 µM (active)
31 | CCC(=O)Nc1cccc(NC(=O)c2cccnc2)c1 | 59.5% (inactive) | –
32 | COc1cc(OC)nc(N/N=C(\c2ccccc2)c2ccncc2)n1 | – | 14.7 µM (active)
33 | O=C(COC(=O)CNC(=O)C1CCCCC1)Nc1cccc(F)c1 | -20% (inactive) | –
34 | CCCCOC(=O)c1[nH]c(C)c(C(=O)OC)c1C | -28.2% (inactive) | –
35 | O=C(COC(=O)C1CCN(S(=O)(=O)c2ccc3c(c2)OCCO3)CC1)Nc1ccccc1OC(F)F | 18.8% (inactive) | –
36 | COCCN1C=C2C(=O)C(C)(OC(=O)C3CCCC3)C(=O)C=C2C=C1c1ccsc1 (stereo unspecified) | 33.1% (inactive) | –
37 | Cn1cncc1COC(=O)c1ccc(Cl)cc1 | 0.158% (inactive) | –
38 | CCN(CC(=O)NCc1ccco1)S(=O)(=O)c1ccc(F)cc1 | 10.8% (inactive) | –
39 | CCOC(=O)c1ccc(NC(=O)CSc2ncccn2)cc1 | 27.1% (inactive) | –
40 | CCOCC(=O)Nc1ncc(S(=O)(=O)c2ccc([N+](=O)[O-])cc2)s1 | -20.2% (inactive) | –
41 | COc1ccc(C(C(=O)NC2CCCCC2)N(C(=O)c2snc(C(N)=O)c2N)c2ccccc2OC)cc1 (stereo unspecified) | – | 14.7 µM (active)
42 | COc1ccc(C2(O)C(=O)Nc3ccccc32)cc1 (stereo unspecified) | -1.15% (inactive) | –
43 | CCN1CCN(c2ccc([N+](=O)[O-])cc2C#N)CC1 | – | 4.15 µM (active)
44 | COCCN1C(=O)N[C@@H](c2ccccc2)C(C(=O)OC)=C1C | 9.28% (inactive) | –

Row | Compound | activity change, negative = inhibition | Potency
45 | Cc1cccc(C(=O)OC(C)CN2CCCC2)c1 (stereo unspecified) | -4.2% (inactive) | –
46 | C[C@H](NC(=O)c1nc[nH]c1C(=O)NCC(=O)OC(C)(C)C)C(=O)OCc1ccccc1 | 34.1% (inactive) | –
47 | COc1cccc(CNC(=O)COC(=O)CN2C(=O)NC3(CCCCC3C)C2=O)c1 (stereo unspecified) | 4.63% (inactive) | –
48 | CCc1nc2ccc(C(=O)N3CCN(c4cccc(Cl)c4)CC3)cc2nc1CC | 0.767% (inactive) | –
49 | COc1cccc2c(N/N=C/c3ccco3)cc(C)nc12 | 59.2% (inactive) | –
50 | Nc1nc(NCc2ccccc2)n(-c2ccccc2)n1 | -9% (inactive) | –
51 | CC1=CC(C)(C)Nc2ccc(OC(=O)CN3C(=O)C4CCCCC4C3=O)cc21 (stereo unspecified) | – | 10.4 µM (active)
52 | COc1ccc([C@H]2CC(=O)C=C(/C=C/c3ccccc3)C2)cc1 | -11.3% (inactive) | –
53 | Cc1cc(C)c(C2C3=C(Nc4c2c(C)nn4-c2ccccn2)c2ccccc2C3=O)c(C)c1 (stereo unspecified) | – | 9.28 µM (active)
54 | COc1ccc(C2CC(c3ccccc3)=NN2C(=O)CSc2nccc(=O)[nH]2)cc1 (stereo unspecified) | 3.53% (inactive) | –
55 | COC(=O)C1=C(c2ccc(Cl)c(C(F)(F)F)c2)C[C@@H]2CC[C@H]1N2C(=O)NC1CC1 | – | 14.7 µM (active)
56 | Cc1ccc(Cl)cc1N1CCN(C(=O)c2cccc3c(=O)c(C)c(-c4ccccc4)oc23)CC1 | – | 9.28 µM (active)
57 | CCOc1ccc(S(=O)(=O)N2CCC(C(=O)NCC(=O)Nc3cccc(Cl)c3C)CC2)cc1 | -14% (inactive) | –
58 | Cc1cccc(CCNS(=O)(=O)c2ccc3c(c2)NC(=O)CO3)c1 | 12.1% (inactive) | –
59 | COc1ccc(C(C(=O)NC2CCCCC2)N(C(=O)Cc2c[nH]c3ccccc23)c2ccccc2)cc1OC (stereo unspecified) | – | 13.1 µM (active)
60 | O=C(N/N=C/c1ccccn1)c1ccc(S(=O)(=O)N2CCCCCC2)cc1 | -4.68% (inactive) | –
61 | CC(=O)N/C(=C\c1ccccc1)C(=O)OC(C)C(=O)N(C)c1ccccc1 (stereo unspecified) | -7.82% (inactive) | –
62 | CCOC(=O)c1c(NC(=O)CCC(=O)NCc2ccco2)sc2c1CCCC2 | -6.78% (inactive) | –
63 | CCO[C@H]1OC(C(=O)N2CCOCC2)=C[C@@H](c2ccc3c(c2)OCO3)[C@@H]1CCCO | 39.8% (inactive) | –
64 | COc1cc(NS(=O)(=O)c2ccccc2)ccc1-n1nc(C)cc1C | -2.42% (inactive) | –
65 | CCc1noc(C)c1C(=O)N1CCN(S(=O)(=O)c2cccc(C(F)(F)F)c2)CC1 | 0.699% (inactive) | –
66 | Cc1ccc2c(c1)N(CC(=O)N1CCC(O)CC1)C(=O)CO2 | 6.39% (inactive) | –
